From PubChem
Compounds with a hit are over-represented: about 11% of the library has one in this group of screens.
VACV mCherry inh: vaccinia inhibition (mCherry reporter) | Vaccinia virus mCherry reporter infection, fluorescence | Potency, µM (highest dose often 36.5 µM), usual class: inhibitors | 0.63% of 310,000 active | AID 720579; calls by dose curve; tested in A549 cells; note: nearly all actives have a fitted effect of over 35% in size
HCV inh: blocks hepatitis C virus; Huh7.5.1 HCVcc-Cre infection, luciferase reporter, 44 h; Potency, µM (highest dose often 41.8 µM), hits mostly inhibitors; 3.4% of 340,000 active; AID 651820
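1,000 cells/well; 4 h culture; + compound; + HCVcc-Cre (~0.5 moi); 44 h; luciferase substrate, RT 15 min; read 15 sec.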
Pf growth 96h: inhibits malaria parasite growth, 96 h; AID 504834; Potency, µM (titrated, usually from 28.7 µM), usual class: inhibitors; P. falciparum luciferase reporter growth, 96 h; 6.9% of 320,000 active
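96 h incubation, 37 C, 5% CO2, of luciferase-reporter P. falciparum-infected RBCs (2% hematocrit, 0.05% parasitemia final) with test compounds; endpoint luminescence.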
NS1 inh: influenza NS1 inhibition; Potency, µM (top dose mostly 46.1 µM); 0.4% of 270,000 active; AID 2326; calls by dose curve; note: actives are rising curves; nearly all actives have a fitted effect of over 50% in size
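In this qHTS, NS1 from influenza A is expressed in budding yeast, where it slows growth. Cells are switched from glucose to 2% galactose medium (pH 6.0, -URA), treated with compound, and growth recovery is read at OD600.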
Vaccinia Venus: inhibitors of vaccinia virus (Venus reporter); Potency, µM (titrated, usually from 36.5 µM), actives largely listed as inhibitors; AID 720580; Vaccinia virus Venus reporter expression, fluorescence; 0.46% of 330,000 active; calls by dose curve; tested in A549 cells; note: nearly all actives have a fitted effect of over 30% in size
Pf growth 48h: inhibits P. falciparum growth in the first generation, 48 h. Potency, µM (titrated, usually from 28.7 µM), most hits filed as inhibitors. P. falciparum luciferase growth in erythrocytes, 48 h. 5.9% of 310,000 active
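Firefly luciferase activity from engineered P. falciparum reports growth; inhibitors lower the luminescent signal. Cultures contained 2% hematocrit erythrocytes at 0.1% final parasitemia.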
Numbers stand for hits; 0 = inactive; ? = inconclusive; - = no result shown; [ ] = another dose, or the depositor's remark. Unless noted, calls come from the whole dose curve; as a rule, active = well fitted inhibition curve with a large enough effect; inconclusive = small, poorly fitted or top-dose-only effect, or another doubt; inactive = no such curve, though single readings can be large or run the other way.

SMILES	VACV mCherry inh	HCV inh	Pf growth 96h	NS1 inh	Vaccinia Venus	Pf growth 48h
Cc1cc(NCCCn2ccnc2)n2nc(C)c(-c3ccc(Cl)cc3)c2n1	-	10µM	0	0	-	-
CCCc1nn(C)c2c1C(c1ccncc1)C(C#N)=C(N)O2 (configuration not stated)	-	0	0	0	0	0
CCCOc1ccc(C(C)=O)cc1CSc1nc(O)cc(=O)[nH]1	0	0	0.93µM	?	0	-
Cc1cccc(CNc2ncnc3ccc(-c4cccc(NS(C)(=O)=O)c4)cc23)c1	0	-	-	-	0	-
CCC(C(=O)Nc1ccccc1OC)n1c(C(=O)OC)cc2sc(Cl)cc21 (configuration not stated)	0	-	-	-	0	-
COc1ccc2nc(/C(C#N)=C\c3ccc(Oc4ccc([N+](=O)[O-])cn4)cc3)[nH]c2c1	0	?	?	?	0	15µM
O=C(O)CCCc1nc2ccccc2s1	0	0	-	0	0	0
CC1(C)Cc2c(c(N3CCOCC3)nc3snc(N)c23)CO1	0	?	0	0	0	0
O=C(Cc1ccc(S(=O)(=O)N2CCOCC2)s1)NNC(=O)c1ccccc1Cl	0	0	?	-	0	0
CCCc1cc(Nc2c(C)n(C)n(-c3ccccc3)c2=O)n2c(nc3ccccc32)c1C#N	-	0	0	?	-	1.65µM
COc1ccccc1N1CCN(S(=O)(=O)c2cc(C(F)(F)F)cc(C(F)(F)F)c2)CC1	-	0	6.57µM	0	-	6.57µM
CCN(CC)CCNC(=O)c1ccc(NC(=O)c2cccc(S(=O)(=O)Nc3ccc(C)cc3)c2)cc1	-	0	1.2µM	-	-	0.37µM
CCN1CCN(C(=O)c2ccc(Cl)c(S(=O)(=O)N3CCOCC3)c2)CC1	0	0	?	0	0	-
CCN1C(=NCc2ccc(OC)cc2)N[C@@H](c2ccccc2)C(C(=O)OC)=C1C	0	0	?	0	0	0
COc1ccc(CN(C)C(=O)CCc2ccc(S(=O)(=O)N3CCCCCC3)cc2)c(OC)c1	-	?	?	-	-	13µM
N#CC1(NC(=O)Cn2ncc(Cl)c(Cl)c2=O)CCCCC1	?	4.5µM	0	-	?	0
Cc1ccc2[nH]c3c(N4CCOCC4)ncnc3c2c1	0	?	?	0	0	?
CCNC(=S)NCCN1CCCCC1	-	0	12µM	0	0	-
CCC(=O)Nc1cccc(C(=O)Nc2nccs2)c1	0	0	0	0	0	0
O=C(COc1ccccc1)N/N=C/c1cc2c(cc1[N+](=O)[O-])OCO2	0	0	?	0	0	-
Cn1nc([N+](=O)[O-])nc1S(C)(=O)=O	?	10µM	4.7µM	-	0	0
CC(=O)Nc1ccc(NC(=O)Oc2ccccc2)cc1	0	0	?	0	0	0
O=C(CCn1c(=O)c2ccccc2n(Cc2ccccc2)c1=O)NC1CCN(Cc2ccccc2)CC1	-	?	8.28µM	0	-	?
Cc1cccc(CSc2nnc3c(n2)[nH]c2ccccc23)c1	-	0	1.85µM	0	-	1.47µM
O=S(=O)(c1ccc2ccccc2c1)N1CCN(C2CCN(Cc3ccccc3)CC2)CC1	-	22.4µM	0	0	-	?
SMILES	VACV mCherry inh	HCV inh	Pf growth 96h	NS1 inh	Vaccinia Venus	Pf growth 48h
COC(=O)CN1C(=O)COc2ccc(S(=O)(=O)NCc3ccccc3)cc21	-	0	0	0	-	0
Cn1cc(C(=O)N2CCc3ccccc3C2)c(=O)c2cc(S(=O)(=O)N3CCCCC3)ccc21	-	-	3.7µM	0	-	0
Cc1ccc(NC(=O)c2nnn(-c3cccc(C(F)(F)F)c3)c2N)cc1	0	0	11.7µM	-	0	0
O=C(Cn1c(CO)nc2ccccc21)NCCc1ccc(F)cc1	0	0	0	-	0	0
O=C(NCCc1ccccn1)c1ccc(NS(=O)(=O)c2ccc(F)cc2)cc1	0	?	0	-	0	0
O=C(c1ccco1)N1CCN(C(=O)C2CCN(S(=O)(=O)c3cnc[nH]3)CC2)CC1	0	32µM	0	0	0	0
CC(O)[C@H]1CNCCN1CCc1cccc2ccccc12 (some centres not stated)	0	0	0	-	0	?
N#C/C(=C/c1ccc(Sc2nc3ccccc3[nH]2)o1)c1ccccc1F	-	11µM	-	0	-	0
